Reference: ChEMBL document CHEMBL4513146, “CO-ADD screening of Karazin Kharkiv National University (Ukraine) compounds”
Entries with a potency or affinity are not part of this list.

Tests used:
Klebsiella pneumoniae = details: Concentration 32 ug.mL-1;; ASSAY_TEST Inhibition of Bacterial Growth; detection method Absorption (OD600); MEDIA CAMHB; plate type 384well; NBS; CORNING #3640; time 18 hr
Candida albicans = details: Concentration 32 ug.mL-1; ASSAY_TEST Inhibition of Fungal Growth; detection method Absorption (OD530)
Cryptococcus neoformans = details: Concentration 32 ug.mL-1; ASSAY_TEST Inhibition of Fungal Growth; detection method Resazurin; Absorption (OD600-OD570); plate type 384well; NBS; CORNING #3640

Row | SMILES | Inhibition (Klebsiella pneumoniae) | Inhibition (Candida albicans) | Inhibition (Cryptococcus neoformans)
1 | CCCn1c(=O)c2sccc2n2c(=O)n(CC(=O)c3cccc(OC)c3)nc12 | 7.12% | 6.53% | -27.27%
2 | CCOc1ccc(-c2nc(CSc3nc4ccccc4n4c(C(C)C)nnc34)c(C)o2)cc1 | 2.25% | -0.51% | -14.56%
3 | Cc1ccccc1CN(c1ccc(C(C)C)cc1)S(=O)(=O)c1cccn2c(C)nnc12 | 8.89% | 4.49% | -10.58%
4 | CC(C)c1nnc2c(=O)n(CC(=O)Nc3ccc(Br)cc3)c3ccccc3n12 | 14.25% | 2.31% | -6.21%
5 | CCc1ccc(NC(=O)Cn2nc3c(=O)n(-c4ccc(Br)cc4)ccn3c2=O)cc1 | -9.6% | 4.29% | -8.7%
6 | O=C(Cn1nc2c(Oc3ccccc3)nccn2c1=O)Nc1ccc(Br)cc1F | -1.93% | 5.04% | -11.28%
7 | COc1cccc(NC(=O)Cn2nc3c(Sc4ccccc4)nccn3c2=O)c1 | 2.45% | 7.99% | -6.51%
8 | O=S(=O)(c1ccc2nncn2c1)N(Cc1ccccc1F)c1cccc(F)c1 | -5.56% | 2.89% | -8.33%
9 | Cc1cccc(Oc2nc3ccccc3n3c(=O)n(CC(=O)NCc4ccco4)nc23)c1C | 3.72% | 36.74% | -27.2%
10 | COc1ccc(-c2cc3c4nnc(CCC(=O)NCCc5ccccc5)n4ccn3n2)cc1 | 3.81% | 3.45% | -16.37%
11 | COc1ccc(N(Cc2cccc(OC)c2)S(=O)(=O)c2ccc3nnc(C)n3c2)cc1 | 9.44% | 0.91% | -1.64%
12 | O=C(CSc1nc2ccccc2n2cnnc12)Nc1cccc(Br)c1 | 2.26% | -0.56% | -6.2%
13 | COc1ccccc1CNC(=O)CSc1nnc2c3cc(-c4ccc(C)cc4)nn3ccn12 | -1.35% | -1.83% | -12.39%
14 | Cc1ccc(CN(c2cc(C)cc(C)c2)S(=O)(=O)c2cccn3c(C)nnc23)cc1 | 1.08% | -0.03% | -12.99%
15 | CCCCOc1ccc(-c2cc3c4nnc(SCC(=O)Nc5ccc(F)cc5)n4ccn3n2)cc1 | 3.87% | -1.37% | -16.65%
16 | N#CCn1nc2n(Cc3ccccc3)c(=O)c3ccc(C(=O)NC4CCCCC4)cc3n2c1=O | 4.19% | 1.65% | -13.83%
17 | O=C(CCc1nnc2c(N3CCCCC3)nc3ccccc3n12)NCc1ccc(F)cc1 | 6.52% | 8.78% | -23.71%
18 | Cc1ccc(Sc2nccn3c(=O)n(CC(=O)N4CCN(c5ccc(F)cc5)CC4)nc23)c(C)c1 | -6.63% | 1.39% | -106.74%
19 | CCc1ccccc1Sc1nccn2c(=O)n(CC(=O)Nc3cc(Cl)c(OC)cc3OC)nc12 | -2.45% | 17.44% | -4.37%
20 | Cc1cc(C)cc(NC(=O)Cn2nc3n(C)c(=O)c4c(c(-c5ccccc5)cn4C)n3c2=O)c1 | 6.43% | 0.06% | -5.54%
21 | Cc1ccc(Sc2nccn3c(=O)n(CC(=O)Nc4ccc(C)c(Cl)c4)nc23)c(C)c1 | 10.52% | -2.58% | -26.74%

Row | SMILES | Inhibition (Klebsiella pneumoniae) | Inhibition (Candida albicans) | Inhibition (Cryptococcus neoformans)
22 | Cc1cccc(N(Cc2ccccc2F)S(=O)(=O)c2ccc3nncn3c2)c1 | -1.12% | 0.03% | -7.87%
23 | COC(=O)c1ccccc1NC(=O)Cn1nc2c(Oc3ccccc3)nccn2c1=O | 8.23% | 7% | -9.79%
24 | O=C(Cn1nc2ccc(-c3ccccc3)nn2c1=O)Nc1ccc(Cl)c(C(F)(F)F)c1 | 4.19% | 14.71% | -8.29%
25 | O=S(=O)(c1cccn2cnnc12)N(Cc1cccc(F)c1)c1cccc(Cl)c1 | 2.34% | 1.27% | -7.2%
26 | O=C(Cn1nc2c(N3CCOCC3)nccn2c1=O)NCc1ccc(Cl)cc1 | 8.43% | 3.53% | -3.97%
27 | COc1ccc(C)cc1NC(=O)Cn1nc2ccc(SC(C)(C)C)nn2c1=O | 5.72% | 3.1% | -12.69%
28 | Cc1nnc2ccc(S(=O)(=O)N(Cc3cc(F)cc(F)c3)c3ccccc3)cn12 | 7.27% | 2.01% | -9.38%
29 | Cc1nnc2ccc(S(=O)(=O)N(Cc3ccccc3F)c3ccc(F)c(F)c3)cn12 | 9.72% | 2.36% | -9.63%
30 | N#Cc1ccc(NC(=O)CSc2nnc3c4cc(-c5ccc(F)cc5)nn4ccn23)cc1 | 11.54% | 18.84% | -16.45%
31 | CC(C)Cn1c(=O)c2sccc2n2c(=O)n(Cc3ccccc3Cl)nc12 | 3.91% | 1.39% | -28.89%
32 | COc1ccc(CNC(=O)CCc2nnc3c(N4CCCCC4)nc4ccccc4n23)cc1OC | 15.18% | 6.91% | -22.66%
33 | COc1cc(OC)c(NC(=O)Cn2nc3c(Oc4ccccc4)nccn3c2=O)cc1Cl | -10.94% | 2.58% | -9.36%
34 | O=C(Cn1nc2c(Sc3cccc(F)c3)nccn2c1=O)Nc1cccc(Br)c1 | 7.1% | -0.26% | -2.48%
35 | Cc1ccc(-c2nc(CSc3nc4ccccc4n4c(C(C)C)nnc34)c(C)o2)cc1 | 3.51% | 2.71% | -13.81%
36 | Cc1ccc(NC(=O)Cn2nc3c(N4CC(C)CC(C)C4)nccn3c2=O)c(F)c1 (stereo not drawn) | 10.72% | 3.58% | -9.98%
37 | Cc1ccc(Cn2c(=O)c3ccccc3n3c(=O)n(CC#N)nc23)cc1 | 6.47% | -0.23% | -25%
38 | CCc1ccccc1NC(=O)CSc1nnc2c(=O)n(-c3ccccc3)ccn12 | 11.56% | -0.14% | -23.92%
39 | Cc1cccc(Cn2nc3c(=O)n(-c4cccc(Cl)c4C)ccn3c2=O)c1 | -2.16% | 8.37% | -8.02%
40 | Cc1ccc(-c2ccc3nnc(CCC(=O)NCc4ccc(C(C)C)cc4)n3n2)cc1C | 10.51% | 5.56% | -18.09%
41 | CCOc1ccc(-n2ccn3c(SCc4cccc(C(F)(F)F)c4)nnc3c2=O)cc1 | 0.24% | 0.48% | -7.62%
42 | Cc1c(Cl)cccc1-n1ccn2c(=O)n(Cc3cccc(Cl)c3)nc2c1=O | 5.86% | 2.56% | -15.28%

Row | SMILES | Inhibition (Klebsiella pneumoniae) | Inhibition (Candida albicans) | Inhibition (Cryptococcus neoformans)
43 | COc1cccc(-n2ccn3c(SCC(=O)c4c[nH]c5ccc(OC)cc45)nnc3c2=O)c1 | 12.06% | 5.77% | -34.12%
44 | CCOc1ccc(-n2ccn3c(SCC(=O)Nc4ccc(C)c(C)c4)nnc3c2=O)cc1 | -8.39% | 2.77% | -12.45%
45 | COc1ccc(CCNC(=O)Cn2nc3c(N4CCOCC4)nccn3c2=O)cc1OC | 17.72% | 2.21% | -10.16%
46 | Cc1nnc2ccc(S(=O)(=O)N(CC(=O)OC(C)(C)C)c3ccc4c(c3)OCO4)cn12 | 6.34% | 5.98% | -4.94%
47 | Cc1cccc(NC(=O)Cn2nc3c4cc(-c5ccc(Cl)cc5)nn4ccn3c2=O)c1 | 1.22% | 16.29% | -21.44%
48 | O=c1n(Cc2ccc3c(c2)OCO3)nc2ccc(-c3ccccc3)nn12 | 13.28% | 2.43% | -7.16%
49 | CC(C)Sc1ccc2nn(CC(=O)Nc3ccccc3F)c(=O)n2n1 | 9.69% | 2.46% | -3.85%
50 | O=C(CSc1nnc2c(=O)n(-c3ccc(Br)cc3)ccn12)Nc1cccc(F)c1 | 8.72% | 6.18% | -18.67%
51 | Cc1ccc(CN(c2cccc(F)c2)S(=O)(=O)c2ccc3nnc(C)n3c2)cc1 | -4.46% | 1.78% | -8.87%
52 | O=C(Cn1nc2c(SC3CCCCC3)nccn2c1=O)Nc1cccc(Br)c1 | -4.59% | 26.25% | -20.18%
53 | O=C(Cn1nc2ccc(SCc3ccc(Cl)cc3)nn2c1=O)Nc1ccc(F)c(F)c1 | 3.9% | 20.34% | -13.26%
54 | COc1ccccc1NC(=O)Cn1nc2c(SCc3ccccc3)nccn2c1=O | 0.49% | 5.7% | -17.11%
55 | Cc1ccc(-n2ccn3c(SCC#N)nnc3c2=O)cc1C | 10.69% | 1.05% | -5.76%
56 | CC(C)Cn1c(=O)c2sccc2n2c(=O)n(CC(=O)N(C)c3ccccc3)nc12 | 9.42% | -0.55% | -10.06%
57 | Cc1cc(C)cc(NC(=O)Cn2nc3ccc(SC(C)(C)C)nn3c2=O)c1 | 7.43% | 7% | -18.29%
58 | Cc1cccc(N(Cc2cccc(F)c2)S(=O)(=O)c2cccn3c(C)nnc23)c1 | 14.45% | 2.26% | -8.56%
59 | COc1cccc(Oc2nccn3c(=O)n(CC(=O)Nc4cc(F)ccc4F)nc23)c1 | 3.2% | 5.06% | -8.45%
60 | Cc1cc2nn(CC(=O)Nc3cc(F)cc(F)c3)c(=O)n2c(Nc2ccccc2C)n1 | 6.94% | 0.1% | -12.73%
61 | Cc1ccc(Sc2nccn3c(=O)n(CC(=O)Nc4ccccc4C)nc23)c(C)c1 | 6.75% | 4.26% | -25.74%
